Results: ChEMBL document CHEMBL1961873, “Compounds: GSK PKIS; Assays: Nanosyn kinase panel” (2012)

target: T1, Ephrin type-B receptor 4 (Homo sapiens) (UniProt P54760); details: at 0.1 µM
T1 sequence (whole entry): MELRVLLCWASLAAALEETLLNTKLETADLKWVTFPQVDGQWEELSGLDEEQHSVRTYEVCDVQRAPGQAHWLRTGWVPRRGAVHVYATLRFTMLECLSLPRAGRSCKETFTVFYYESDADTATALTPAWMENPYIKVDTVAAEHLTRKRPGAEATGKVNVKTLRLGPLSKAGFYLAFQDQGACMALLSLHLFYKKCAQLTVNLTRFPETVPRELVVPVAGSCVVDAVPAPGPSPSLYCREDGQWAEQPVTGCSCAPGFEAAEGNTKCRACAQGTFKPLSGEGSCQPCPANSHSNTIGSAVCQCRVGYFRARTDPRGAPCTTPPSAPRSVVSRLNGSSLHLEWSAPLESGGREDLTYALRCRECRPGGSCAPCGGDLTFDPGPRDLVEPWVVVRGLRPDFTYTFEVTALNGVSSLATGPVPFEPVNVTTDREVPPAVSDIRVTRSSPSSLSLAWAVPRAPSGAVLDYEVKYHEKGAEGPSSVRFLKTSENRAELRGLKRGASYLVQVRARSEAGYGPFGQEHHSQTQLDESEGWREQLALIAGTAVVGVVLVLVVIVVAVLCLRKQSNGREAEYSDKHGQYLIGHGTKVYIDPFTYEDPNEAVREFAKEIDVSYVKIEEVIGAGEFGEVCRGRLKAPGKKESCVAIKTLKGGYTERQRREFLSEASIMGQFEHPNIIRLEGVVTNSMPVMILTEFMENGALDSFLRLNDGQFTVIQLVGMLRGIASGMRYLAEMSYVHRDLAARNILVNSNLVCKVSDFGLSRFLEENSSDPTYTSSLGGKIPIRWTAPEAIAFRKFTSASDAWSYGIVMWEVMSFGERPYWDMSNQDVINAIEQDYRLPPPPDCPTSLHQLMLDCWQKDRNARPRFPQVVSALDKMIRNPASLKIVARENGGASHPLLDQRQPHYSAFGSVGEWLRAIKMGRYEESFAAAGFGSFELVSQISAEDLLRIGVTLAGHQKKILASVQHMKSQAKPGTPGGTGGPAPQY
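Also: each value is a mean percent inhibition.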

Row | Compound | inhibition [%]
1 | CN(C)C(=O)O[C@@H]1CN[C@@H](C#Cc2cc3ncnc(Nc4ccc(OCc5cccc(F)c5)c(Cl)c4)c3s2)C1 | 1.64
2 | N#Cc1c(NC(=O)c2ccccc2F)sc2c1CCCC2 | -2.29
3 | Cc1ccc2c(-c3ccnc(Nc4ccc5c(c4)OCCO5)n3)c(-c3ccc(C(F)(F)F)cc3)nn2n1 | -1.12
4 | COc1cccc(-n2nc(C)c3c(N/N=C(\C)c4ccncc4)ncnc32)c1 | 0.44
5 | NS(=O)(=O)c1ccc(N/N=C2\C(=O)Nc3ccc(Cl)cc32)cc1 | 1.05
6 | CCOc1nccc2c1nc(-c1nonc1N)n2CC | 2.78
7 | Cc1ccc(C(=O)NC2CC2)cc1-c1ccc2[nH]ncc2c1 | -2.42
8 | c1ccc(Nc2ncc(-c3ccccc3)o2)cc1 | 4.58
9 | Cc1cc(Cl)cc2c1NC(=O)C2=NNc1ccc(S(N)(=O)=O)cc1 | 1.3
10 | O=C1Nc2ccccc2/C1=C/Nc1ccc2[nH]c(=O)[nH]c2c1 | 5.44
11 | Nc1nccc(-c2c(-c3ccc(F)cc3)ncn2CCCN2CCOCC2)n1 | 2.19
12 | [O-][S+]1CCN(Cc2ccc(-c3ccc4ncnc(Nc5ccc(OCc6ccccc6)c(Cl)c5)c4c3)o2)CC1 | -0.7
13 | NS(=O)(=O)c1cccc(-c2cc3ccncc3cc2OCc2ccccc2)c1 | 2.45
14 | CCCN1CCCC(c2ccc(Nc3nc(Nc4cc(F)ccc4C(N)=O)c4cc[nH]c4n3)c(OC)c2)C1 (stereo unspecified) | 2.18
15 | OCc1ccc(-c2nc(-c3ccccn3)c(-c3ccc4c(c3)OCO4)[nH]2)cc1 | 4.58
16 | COc1ccc(-c2nn3ncccc3c2-c2ccnc(Nc3cccc(C(F)(F)F)c3)n2)cc1 | 0.66
